Screen size: about 2,000 compounds; about 250 (12%) were called active. The list comes from a sample in which actives are over-represented; it also holds similar structures and randomly drawn compounds. A number with no mark means an inactive call. Rule as the data show it: active = hERG blockade below about -20% or above about 20%; inactive = in between.

This assay deals with Voltage-gated inwardly rectifying potassium channel KCNH2 (Homo sapiens) (UniProt Q12809). As to the kind of experiment: modulators of KCNH2 ion channel function, cellular (AID 376).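 Also: 0% = buffer alone and 100% = reference blocker.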 Particulars: hERG-expressing cells, channel activity single-concentration screen; concentration not given here. A general note: The hERG channel carries a current that helps repolarise heart muscle cells.
Sequence of Voltage-gated inwardly rectifying potassium channel KCNH2 (Homo sapiens) (Q12809 whole entry, looked up): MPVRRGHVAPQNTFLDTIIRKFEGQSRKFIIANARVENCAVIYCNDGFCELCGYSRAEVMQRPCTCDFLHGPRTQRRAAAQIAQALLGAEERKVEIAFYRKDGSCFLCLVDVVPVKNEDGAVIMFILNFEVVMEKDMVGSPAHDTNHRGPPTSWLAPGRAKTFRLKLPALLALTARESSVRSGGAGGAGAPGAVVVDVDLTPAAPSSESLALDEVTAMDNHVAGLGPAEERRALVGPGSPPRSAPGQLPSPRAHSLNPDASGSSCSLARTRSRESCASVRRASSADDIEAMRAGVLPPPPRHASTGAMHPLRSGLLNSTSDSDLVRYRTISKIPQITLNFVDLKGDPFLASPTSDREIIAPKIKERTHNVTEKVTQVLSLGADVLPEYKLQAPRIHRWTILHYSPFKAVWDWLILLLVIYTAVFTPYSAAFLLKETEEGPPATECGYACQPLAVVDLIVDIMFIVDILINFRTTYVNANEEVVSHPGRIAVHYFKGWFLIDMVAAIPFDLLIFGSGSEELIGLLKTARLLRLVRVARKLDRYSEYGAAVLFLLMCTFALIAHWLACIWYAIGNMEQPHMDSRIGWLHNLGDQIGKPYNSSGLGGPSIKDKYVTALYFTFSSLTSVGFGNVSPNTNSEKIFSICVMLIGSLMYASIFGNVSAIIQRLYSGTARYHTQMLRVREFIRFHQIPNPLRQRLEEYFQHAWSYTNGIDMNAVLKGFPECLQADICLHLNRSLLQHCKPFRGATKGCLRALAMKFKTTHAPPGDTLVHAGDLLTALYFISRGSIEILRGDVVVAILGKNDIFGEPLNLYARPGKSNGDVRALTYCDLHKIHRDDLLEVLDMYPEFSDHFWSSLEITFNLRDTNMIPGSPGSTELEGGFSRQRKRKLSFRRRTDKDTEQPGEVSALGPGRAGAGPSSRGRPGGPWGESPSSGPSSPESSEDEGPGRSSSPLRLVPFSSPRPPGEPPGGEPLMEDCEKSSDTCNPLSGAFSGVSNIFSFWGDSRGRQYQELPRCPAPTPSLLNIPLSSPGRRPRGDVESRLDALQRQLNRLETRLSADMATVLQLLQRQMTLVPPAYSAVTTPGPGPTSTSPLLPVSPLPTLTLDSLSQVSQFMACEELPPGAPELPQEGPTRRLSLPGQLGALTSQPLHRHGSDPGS
Take `O=C(O)c1ccccc1CN1CCCC(C(=O)O)C1` (stereo unspecified): the hERG blockade was -4.8%.

`Clc1ccc(CN2CCCN(Cc3ccc(Cl)cc3)C2c2cc3ccccc3c3ccccc23)cc1`: the hERG blockade was -5.92%.

In the case of `C[N+](C)(C)c1ncnc2c1ncn2C1CC(O)C(CO)O1` (stereo unspecified), the hERG blockade is -5.95%.

With `O=C(O)c1nn(-c2ccccc2-c2n[nH]c(=O)[nH]c2=O)c(=O)[nH]c1=O`, the hERG blockade is 7.69%.

With `Cc1ccc(S(=O)(=O)N=Nc2c(O)[nH]c3cc(O)c(C(=O)O)cc23)cc1`, the hERG blockade was -2.22%.

`O=C(C[n+]1ccc2ccccc2c1)c1ccc2ccc3ccccc3c2c1`: the hERG blockade was 37.2% (active).

For the compound `OCCN(CCO)c1ncnc2nc[nH]c12`, the hERG blockade was 9.05%.

As to `O=S(=O)(O)c1cc(O)c2c(O)c(N=Nc3cccc4ccccc34)c(S(=O)(=O)O)cc2c1`, the hERG blockade is 9.29%.

As to `O=C(O)c1cccc(S(=O)(=O)NCCO)c1`, the hERG blockade is -15.6%.

Take `Oc1cccnc1CN1CCCCC1`: the hERG blockade was -6.51%.

Consider `CC(C)N(CC(=O)O)CC(=O)O`, for which the hERG blockade was 7.91%.

Regarding `CC1(CCOCc2ccccc2)NC(=O)NC1=O` (stereo unspecified), the hERG blockade is -3.15%.

On to `Nc1ncnc2c1nc(-c1ccccc1)n2C1OC(CO)C(O)C1O` (stereo unspecified), for which the hERG blockade is -5.56%.

Take `O=C(O)c1ccc(CNCc2ccccc2)cc1`: the hERG blockade is -8.86%.

`O=C(O)c1cc(-c2ccc(-c3ccc(-c4cc(C(=O)O)c5cc(Cl)ccc5n4)cc3)cc2)nc2ccc(Cl)cc12`: the hERG blockade was -1.3%.

Regarding `COc1cc2c3cc1Oc1c(OC)c(OC)cc4c1C(Cc1ccc(O)c(c1)Oc1ccc(cc1)CC3N(C)CC2)CN(C)C4` (stereo unspecified), the hERG blockade is 37.9% (active).

On to `O=c1[nH]c(SCc2cccc([N+](=O)[O-])c2)nc2nc[nH]c12`, for which the hERG blockade is 7.87%.

For `Nc1ccc2[nH]cc(CCC(=O)O)c2c1`, the hERG blockade is 1.56%.

`CC(C)=CCc1c2c(c3occ(-c4ccc(O)c(O)c4)c(=O)c3c1O)C=CC(C)(C)O2`: the hERG blockade is 6.29%.

Consider `NCc1ccc(C(=O)O)cc1`, for which the hERG blockade was -10.8%.

With `O=C(O)CCCc1ccc2ccc3ccccc3c2c1`, the hERG blockade is 8.7%.

In the case of `Nc1ccc(N(S(=O)(=O)c2ccccc2)S(=O)(=O)c2ccccc2)c(Cl)c1`, the hERG blockade is 0.845%.

Take `COc1ccc2c(c1)[n+]([O-])c(C(C)=NNC(N)=S)c(C)[n+]2[O-]`: the hERG blockade is -7.37%.

For `COc1cccc2c1C(=O)c1c(O)c3c(c(O)c1C2=O)CC(O)(C(=O)CO)CC3OC1CC(N)C(O)C(C)O1.[W]` (stereo unspecified), the hERG blockade is 0.939%.

For the compound `CN(C)CCCn1c2ccccc2c2cnccc21`, the hERG blockade is 90.4% (active).

Turning to `CN(CC(=O)O)Cc1c[nH]c2ccccc12`, the hERG blockade was -21% (active).

On to `CC(=O)C(C)CCOC1(C)OCCC1C` (stereo unspecified), for which the hERG blockade was -22.8% (active).

With `O=C(O)c1c[nH]c2c(ccc3[nH]cc(C(=O)O)c(=O)c32)c1=O`, the hERG blockade is 22.9% (active).

As for `CC(N)C(C)Cc1ccccc1` (stereo unspecified), the hERG blockade was 8.67%.

Turning to `NC(CC1=CS(=O)(=O)c2ccc(Cl)cc21)C(=O)O` (stereo unspecified), the hERG blockade was 0.214%.

For `COc1ccc2cc1Oc1ccc(cc1)CC1c3c(cc(OC)c4c3Oc3cc5c(cc3O4)CCNC5C2)CCN1C` (stereo unspecified), the hERG blockade is 79.4% (active).

For `Fc1cccc(F)c1C(Nc1nncs1)Nc1nncs1`, the hERG blockade was -2.76%.

As for `COc1ccc(CC[N+]2(C)COc3cc4oc(=O)cc(C)c4cc3C2)cc1OC` (stereo unspecified), the hERG blockade is 11%.

On to `NNC(=O)CCc1ccc2ccc3ccccc3c2c1`, for which the hERG blockade is -44.7% (active).

For `Cc1cc(OCC(=O)O)c(Cl)cc1Cl`, the hERG blockade is 3.22%.

With `Cc1cc(C(C)(C)C)cc(CNC2CCCCC2)c1O`, the hERG blockade was -1.49%.

Take `CN(C)CCC=C1c2ccccc2C=Cc2ccccc21`: the hERG blockade was 15.1%.

Turning to `O=C1Nc2ccccc2C1=Nc1cccc2ncccc12`, the hERG blockade was -1.09%.

In the case of `O=C(SCc1cccc2ccccc12)c1ccc(Cl)cc1`, the hERG blockade was -11.8%.

In the case of `CSC(=[SH+])[N-]N=C(c1ccccn1)c1ccccn1.[Cu][Br]`, the hERG blockade was 3.34%.

Turning to `Cc1nc2ccccc2nc1-c1ccc(N=[N+]([O-])c2ccc(-c3nc4ccccc4nc3C)cc2)cc1`, the hERG blockade is 1.15%.

Regarding `Cc1ccc(S(=O)(=O)OC2CCN(C)CC2)cc1`, the hERG blockade was -11.1%.

With `O=C(O)CCc1nc2ccccc2[nH]1`, the hERG blockade was -3.47%.

As for `CC(CCC(=O)O)(c1ccc(O)cc1)c1ccc(O)cc1`, the hERG blockade was 4.36%.

Consider `c1ccc(CCN2CCN=C2Cc2ccccc2)cc1`, for which the hERG blockade was 11.4%.

On to `CC(CCCC1SCC2NC(=O)NC21)C(=O)O` (stereo unspecified), for which the hERG blockade is 6.78%.

Regarding `CN(C)CCCN1c2ccc(O)cc2Sc2ccc(Cl)cc21`, the hERG blockade was 62.7% (active).

For `N#CC(=CNc1ccccn1)C(=O)c1ccco1`, the hERG blockade is -1.1%.

Turning to `CC(C)NCCC(O)c1cc2ccccc2o1` (stereo unspecified), the hERG blockade was 7.89%.

Take `NC(N)=NC(N)=Nc1ccc(C(=O)O)cc1`: the hERG blockade was -11%.

With `N=c1ncn(CC=Cc2ccccc2)c2nc[nH]c12`, the hERG blockade is 15.2%.

On to `O=C(O)CCc1nc(-c2ccccc2)c(-c2ccccc2)o1`, for which the hERG blockade is 1.96%.

Consider `Nc1nc(Cl)cc(NCCO)n1`, for which the hERG blockade was -8.52%.

With `NC(N)=NC(N)=Nc1ccc(S(=O)(=O)O)cc1`, the hERG blockade is -3.84%.

`Nc1nc(N)c(CCCCc2ccccc2)c(N)n1`: the hERG blockade was 26.6% (active).

Regarding `CN(C)Cc1nsc(N(C)C)n1`, the hERG blockade was 2.33%.

Take `CN(C)CCNCCN`: the hERG blockade was 4.72%.

Turning to `Cn1c(=O)c2c(nc(NN=Cc3ccccc3C(=O)O)n2C)n(C)c1=O`, the hERG blockade was -7%.

For `O=[N+]([O-])c1cc(Cl)cc2c1nc(NCCO)c1ccccc12`, the hERG blockade is 38% (active).

With `Oc1ccc2ccccc2c1C=Cc1ccc2c(Br)cc(Br)c(O)c2n1`, the hERG blockade was 11%.

Regarding `O=C(O)c1nnsc1COCc1ccccc1`, the hERG blockade is 7.88%.

As for `CCC(C)(C)c1ccc(Oc2cccc(C(=O)O)c2)cc1`, the hERG blockade is -10.7%.

As to `CC(CO)(CO)Nc1ncnc2ccccc12`, the hERG blockade is 2.95%.

Turning to `CN(Cc1cc(C(C)(C)C)cc(Br)c1O)Cc1cc(C(C)(C)C)cc(Br)c1O`, the hERG blockade was 5.11%.

Turning to `CN(C)c1ccc(C(=C2C=CC(=[N+](C)C)C=C2)c2c(O)c(S(=O)(=O)[O-])cc3cc(S(=O)(=O)O)ccc23)cc1`, the hERG blockade is 8.17%.

For `O=C(O)CCCCn1ccc(=O)[nH]c1=O`, the hERG blockade was -28% (active).

With `COc1ccc(C(=O)NN=C2C(=O)c3c(C)cc(C)cc3CC2(C)C)cc1`, the hERG blockade is 8.71%.

Consider `CN(C)S(=O)(=O)c1ccc(Nc2ccc(O)c3c2C(=O)c2c([N+](=O)[O-])ccc(O)c2C3=O)cc1`, for which the hERG blockade is 64.1% (active).

As for `CC1CCC(O)(C(C)(C(=O)O)c2ccccc2)CC1` (stereo unspecified), the hERG blockade was 5.36%.

As for `CN(C)CCCn1cnc2cc(Cl)c(Cl)cc21`, the hERG blockade was 5.34%.

For `Cn1ncc2c(NCCc3ccccc3)nc(Cl)nc21`, the hERG blockade was 10%.

As to `CC(C)(N=NC(C)(C)C(=N)N)C(=N)N`, the hERG blockade was 63.7% (active).

For the compound `O=C(O)CSc1nc2ccccc2[nH]1`, the hERG blockade was -15.3%.

For `Nc1ccccc1N=Nc1c(S(=O)(=O)O)cc2cc(S(=O)(=O)O)cc(O)c2c1O`, the hERG blockade is 21.5% (active).

As to `CCN(CC)CC[n+]1ccc2c(C)c3[nH]c4ccccc4c3c(C)c2c1`, the hERG blockade is 36.7% (active).

Turning to `Cc1ccc(S(=O)(=O)Oc2cc(S(=O)(=O)O)cc3cc(S(=O)(=O)O)cc(N)c23)cc1`, the hERG blockade was 11.5%.

Consider `Cc1cc2ccccc2c[n+]1CC(O)C[n+]1cc2ccccc2cc1C`, for which the hERG blockade was 26.1% (active).

With `c1ccc(CCCNc2nnnc3ccccc23)cc1`, the hERG blockade was 3.75%.

For the compound `CCCS(=O)(=O)O`, the hERG blockade is -0.642%.

As to `NC(=O)C1CCCN1Cc1ccc2c(c1)OCO2` (stereo unspecified), the hERG blockade was -14.4%.

Consider `NCCSS(=O)(=O)CCN`, for which the hERG blockade is 3.89%.

As for `CCN(CC(=O)O)CC(=O)O`, the hERG blockade is 4.67%.

`NC(Cc1cccc([N+](=O)[O-])c1)C(=O)O` (stereo unspecified): the hERG blockade is 7.25%.

On to `CC12CCC3c4ccc(O)cc4CCC3C1CCC2OP(=O)(O)O` (stereo unspecified), for which the hERG blockade was -3.7%.

Regarding `C1CCN(CCC2CCCCN2)CC1` (stereo unspecified), the hERG blockade is -0.957%.

`CC1(C)OC2COC(c3[nH]nc4c(=O)[nH]c(=O)[nH]c34)C2O1` (stereo unspecified): the hERG blockade is 16.5%.

With `CN(C)CCCNc1ncnc2nc[nH]c12`, the hERG blockade is 3.18%.

As for `CCC(CN(C)C)C(=O)c1ccco1` (stereo unspecified), the hERG blockade was 5.17%.

On to `Cc1c(Cl)c(S(N)(=O)=O)cc(S(N)(=O)=O)c1NC(=O)c1ccc(Cl)cc1`, for which the hERG blockade was 12.5%.

On to `OCC1OC(N2CCN(C3OC(CO)C(O)C(O)C3O)CC2)C(O)C(O)C1O` (stereo unspecified), for which the hERG blockade was -5.49%.

As to `C[N+](C)(C)CC(=O)NN=Cc1c(O)ccc2ccccc12`, the hERG blockade is -4.06%.

Regarding `CC1=CC(=C(c2ccc(O)c(C)c2)c2ccccc2C(=O)O)C=CC1=O`, the hERG blockade is 30.9% (active).

For `Nc1ncnc2nn(C3OC(CO)C(O)C3O)nc12` (stereo unspecified), the hERG blockade is 13.3%.

On to `O=C(O)CC[P+](c1ccccc1)(c1ccccc1)c1ccccc1`, for which the hERG blockade is 19.1%.

For the compound `COc1cc(NCCC(=O)O)c2ncccc2c1`, the hERG blockade was 11.9%.

For `NCCCc1ccc2oc3ccccc3c2c1`, the hERG blockade is 29.2% (active).

Turning to `CN(C)Cc1cc(C(C)(C)C)cc(CN(C)C)c1O`, the hERG blockade is 6.58%.

Regarding `CC(C)CCNc1ncnc2[nH]ncc12`, the hERG blockade is 0.816%.

Take `Nc1c(S(N)(=O)=O)cc(S(N)(=O)=O)cc1S(N)(=O)=O`: the hERG blockade is 11.4%.

Consider `O=S1(=O)CCN(c2ccccc2CC(c2c[nH]c3ccccc23)c2c[nH]c3ccccc23)CC1`, for which the hERG blockade is 32.2% (active).

As for `Clc1ccccc1C(Nc1cnccn1)Nc1cnccn1`, the hERG blockade is 21.5% (active).

`Nc1nc(SCc2ccccc2[N+](=O)[O-])c2[nH]cnc2n1`: the hERG blockade was -11.5%.

For `O=C1c2ccccc2-c2ccc(NC(=O)C3CCCCC3C(=O)O)cc21` (stereo unspecified), the hERG blockade was 1.13%.

Turning to `COc1cc2c3cc1Oc1cc(ccc1O)CC1c4c(cc(OC)c(O)c4Oc4ccc(cc4)CC3[N+](C)(C)CC2)CC[N+]1(C)C` (stereo unspecified), the hERG blockade is 11.2%.

For `NS(=O)(=O)c1cc2c(cc1Cl)=NC(CCC(=O)O)=NS=2(=O)O`, the hERG blockade is -4.14%.

Consider `CC(C)N1CCN(c2ccncc2S(=O)(=O)N2CCCCC2)CC1`, for which the hERG blockade is 4.4%.

The record behind these values is PubChem BioAssay AID376 (PDSP, 2006).
